The source of these data is PubChem BioAssay AID1903 (Southern Research Specialized Biocontainment Screening …, 2009).

About 1,200 (0.39%) of roughly 310,000 compounds were called active. Only a sample is shown. Entries with a potency or affinity are not part of this list. A number with no mark means an inactive call. How the calls were made is not given here.

Broadly, the inhibition is the relative decrease from the control value, in per cent.

In the experiment the target is Large T antigen (Simian virus 40) (UniProt P03070). Kind of experiment: TAg ATPase/helicase activity blockers – biochemical (AID 1903). The conditions noted are these: SV40 large T antigen ATPase/helicase inhibition assay; at 20 µM; active compounds read high.
Sequence of Large T antigen (Simian virus 40) (P03070 whole entry, looked up): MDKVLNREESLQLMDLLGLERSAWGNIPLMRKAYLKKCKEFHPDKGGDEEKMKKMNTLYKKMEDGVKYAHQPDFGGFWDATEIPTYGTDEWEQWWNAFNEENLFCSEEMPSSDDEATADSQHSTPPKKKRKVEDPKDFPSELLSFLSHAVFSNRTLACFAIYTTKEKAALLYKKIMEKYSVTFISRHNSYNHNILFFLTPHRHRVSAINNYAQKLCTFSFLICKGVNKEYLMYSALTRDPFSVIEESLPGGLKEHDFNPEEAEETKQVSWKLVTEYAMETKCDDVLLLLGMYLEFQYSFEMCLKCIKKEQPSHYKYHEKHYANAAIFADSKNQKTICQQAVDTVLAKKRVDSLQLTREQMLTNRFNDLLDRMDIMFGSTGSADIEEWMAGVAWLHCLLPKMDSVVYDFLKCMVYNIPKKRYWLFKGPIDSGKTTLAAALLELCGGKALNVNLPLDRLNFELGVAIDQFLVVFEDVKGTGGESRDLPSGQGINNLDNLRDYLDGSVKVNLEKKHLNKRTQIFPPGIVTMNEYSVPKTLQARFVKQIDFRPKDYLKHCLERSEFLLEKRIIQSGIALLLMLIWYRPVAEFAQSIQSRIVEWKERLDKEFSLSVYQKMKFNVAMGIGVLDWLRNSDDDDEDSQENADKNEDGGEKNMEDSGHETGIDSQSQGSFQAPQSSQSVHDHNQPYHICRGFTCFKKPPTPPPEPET
With `Cc1ccccc1NN=Nc1nc2c([nH]1)c(=O)n(C)c(=O)n2C`, the inhibition is 14.1%.
For the molecule `Cc1ccc(NN=Nc2nc3c([nH]2)c(=O)n(C)c(=O)n3C)cc1`, the inhibition was 9.3%.
`OC(COc1c(F)cc(Br)cc1F)CN1CCOCC1` (stereo unspecified): the inhibition was 2.96%.
As for `O=C(CNC(=O)[C@@H]1Cc2ccccc2CN1)Nc1ccc2c(c1)OCCO2`, the figure is 10.2%; as for `CC1=C(C#N)c2nc(N)c(C#N)c(C)c2/C1=C\c1ccc(C)cc1`, 12.2%.
`Cc1ccc2nc(/C(C#N)=C/c3ccc(-c4ccccc4C(=O)O)o3)[nH]c2c1`: the inhibition was 24%.
As for `COc1cc(/C=C2/C(=N)N3C(c4ccccc4)=CSC3=NC2=O)ccc1OCC(=O)O`, the figure is 31%.
As to `COCCCNC(=O)/C(C#N)=C/c1ccc(OCC(=O)O)c(OC)c1`, the inhibition was 34.6%.
Take `Cc1ccc2c(nc3s/c(=C\c4ccc(-c5ccccc5C(=O)O)o4)c(=O)n32)c1C`: the inhibition was 21.4%.
As for `CCOc1cc(-c2c(C)c(C)nc(N)c2C#N)ccc1O`, the figure is 17.1%.
For the molecule `C/C=C/c1ccc(OCC(=O)O)c(OC)c1`, the inhibition was 10.3%.
Regarding `C/C=C/c1ccc(OCC(=O)OCC)c(OC)c1`, the inhibition is 10.1%.
As for `Cc1c(C(=O)Nc2ccccc2F)sc2ncn(CC(=O)N3CCCCC3)c(=O)c12`, the figure is 7.79%; as for `Brc1cccc(/C=N/Nc2nc(N3CCCCC3)nc(N3CCCCC3)n2)c1`, 3.51%; as for `CCOC(=O)c1ccccc1NC(=S)N1CCN(C2CCCCC2)CC1`, 7.91%.
In the case of `Cc1ccc2cccc(Oc3ncnc4scc(-c5ccc(Cl)cc5)c34)c2n1`, the inhibition was 25.5%.
In the case of `O=S(=O)(NCc1ccccn1)c1ccccn1`, the inhibition was 9.8%.
Consider `CCn1cc(C(=O)N2CCN(c3ccccc3)CC2)c(=O)c2cc(S(=O)(=O)N3CCOCC3)ccc21`, for which the inhibition is 4.92%.
As for `CCOc1ccc(Br)cc1S(=O)(=O)Nc1cccnc1`, the inhibition was 11.2%.
As for `O=C(NCCc1ccccn1)C1CC(=O)N(Cc2ccccc2Cl)C1` (stereo unspecified), the figure is 15.4%; as for `Brc1ccccc1-n1nnc(-c2cccnc2)n1`, 12.4%; as for `CCCCN(C(=N)N1CCCCC1)c1nc(C)c([N+](=O)[O-])c(=O)[nH]1`, 9.69%.
In the case of `Nc1cc(=O)[nH]c(SCC(=O)NNC(=O)Cc2ccccc2)n1`, the inhibition is 10.8%.
Take `O=c1[nH]c(NC2CCCCC2)c([N+](=O)[O-])c(=O)[nH]1`: the inhibition was 4.57%.
In the case of `S=C1Cc2ccccc2C(c2ccc(Cl)cc2)N1` (stereo unspecified), the inhibition is 2.33%.
As for `CCn1c(SCC(=O)Nc2ccc(NC(C)=O)cc2)nnc1C1CC1`, the figure is 12.8%.
As for `CCn1c(SCC(=O)Nc2ccc(F)cc2)nnc1C1CC1`, the figure is 3.39%; as for `CCn1nnnc1SCC(=O)Nc1ccc(N(C)C)cc1`, 37.7%; as for `CCCCn1nnnc1SCC(=O)Nc1ccc(C)cc1`, -2.62%.
As to `Cc1ccc(NC(=O)CSc2nnc(-c3cnccn3)n2C)cc1C`, the inhibition is 29.7%.
As to `Cc1ccc(NC(=O)CSc2nnc(C)c(=O)n2N)cc1`, the inhibition was 14.2%.
As for `CCc1ccc(NC(=O)CSc2nnc(-c3cnccn3)n2C)cc1`, the figure is 14.9%; as for `CC(=O)Nc1ccc(NC(=O)CSc2nnc(C)c(=O)n2N)cc1`, 12.1%; as for `O=C(CSc1ccc(-c2cccc([N+](=O)[O-])c2)nn1)NCc1ccccc1`, 11.8%.
In the case of `CCCc1cc(=O)oc2cc(OC3CCCCC3=O)ccc12` (stereo unspecified), the inhibition was 18.5%.
For the molecule `O=C(O)COc1ccc2c(c1)OCCO2`, the inhibition was -3.88%.
In the case of `CCOC(=O)c1sc2nc(CC(=O)OC)nc(NCCN(CC)CC)c2c1C`, the inhibition was 28.4%.
As for `Cc1cccc(NC(=O)CSc2nnc(-c3ccco3)c(-c3ccco3)n2)c1`, the figure is 35%.
As to `COc1ccc(NC(=O)CSc2nnc(-c3ccco3)c(-c3ccco3)n2)cc1OC`, the inhibition is 26.9%.
For `COC(=O)/C=C1/C(=O)N/C(=N\c2nc(C)cc(C)n2)N1c1ccc(OC)cc1`, the inhibition is 3.13%.
Regarding `COc1cc(/C=N/NC(=O)c2cccc(S(=O)(=O)N3CCCC3)c2)cc(OC)c1O`, the inhibition is 37.9%.
Regarding `CCOc1cc(/C=N/NC(=O)c2cccc(S(=O)(=O)N3CCCC3)c2)ccc1OCC(=O)N(C)C`, the inhibition was 0.99%.
Regarding `CC(=O)Nc1ccc(/C=N/NC(=O)c2cccc(S(=O)(=O)N3CCOCC3)c2)cc1`, the inhibition was 8.56%.
Consider `COc1cc(/C=N/NC(=O)c2cccc(S(=O)(=O)N3CCCCC3)c2)cc(Br)c1O`, for which the inhibition is 10.6%.
Consider `O=C(N/N=C/c1ccccn1)c1cccc(S(=O)(=O)N2CCCC2)c1`, for which the inhibition was 9.14%.
As for `O=C(N/N=C/c1cccnc1)c1cccc(S(=O)(=O)N2CCCC2)c1`, the figure is 17.7%.
Turning to `C/C(CC(=O)NC1CCCCCC1)=N\NC(=O)c1cnccn1`, the inhibition was 0.37%.
As for `COC(CNC(=O)C(=O)Nc1cc2c3c(c1)CCN3C(=O)CC2)OC`, the figure is 6.3%; as for `COc1ccc(Cn2c(=O)[nH]c3cc(C(=O)NC4CCN(Cc5ccccc5)CC4)ccc32)cc1`, 1.67%.
Take `COc1ccc(C(CNC(=O)COc2ccc(F)cc2Br)N2CCCC2)cc1` (stereo unspecified): the inhibition was 5.54%.
For the molecule `O=c1nc2n(c3cccc(Cl)c13)CCCCC2`, the inhibition is 5.2%.
As for `Cn1c(=O)n(CC(N)=O)c(=O)c2c1nc1n2CCCN1Cc1ccccc1`, the inhibition is 5.61%.
As to `CC(C)(C)C(=O)NC(=S)Nc1ccccc1F`, the inhibition is 0.75%.
As for `CC1=NN(c2ccccc2)C(=O)/C1=C\C=C\c1ccccc1`, the figure is 19.4%.
As for `CCOC(=O)c1ccc(N2N=C(C)/C(=C/C=C/c3ccco3)C2=O)cc1`, the figure is 21%.
For `CC1=NN(c2ccc(Cl)c(C(=O)O)c2)C(=O)C1`, the inhibition was 27.9%.
As for `O=C(/C=C/c1ccco1)Nc1cc(Cl)ccc1C(=O)O`, the figure is 21.9%; as for `CC1=NN(c2ccc(C(=O)OC(C)C)cc2)C(=O)/C1=C\C=C\c1ccco1`, 12.7%; as for `CC1=NN(c2ccccc2)C(=O)/C1=C/C=C/c1ccccc1`, 9.74%.
In the case of `COC(=O)c1cc(NC(=O)Cn2c(=O)cnc3ccccc32)cc(C(=O)OC)c1`, the inhibition is 24%.
In the case of `CCCCc1c(O)nc(SCC(=O)NC(C)(C)C)n(-c2ccccc2C)c1=O`, the inhibition is 0.223%.
As for `Cc1ccc(NC(=O)c2oc3ccccc3c2NC(=O)C2CC2)cc1`, the figure is 12.7%.
As for `Cc1cc(NC(=O)/C=C\C(=O)O)c([N+](=O)[O-])cc1C`, the figure is 9.88%.
`CCCn1c(N)c(C(=O)CSc2n[nH]c(-c3ccc(C)cc3)n2)c(=O)[nH]c1=O`: the inhibition was 8.37%.
With `CC(C)C[C@H]1CN=C(Nc2ccccc2)N1CCCC1CCCC1`, the inhibition is 16.4%.
Consider `O=c1[nH]c(=O)c2nnc(N/N=C/c3ccccc3F)nc2[nH]1`, for which the inhibition is 11.5%.
With `Oc1ccc(/C=N\Nc2nncc(-c3ccccc3)n2)cc1`, the inhibition was 28.1%.
Turning to `CC(C)C(NS(=O)(=O)c1cccc2nsnc12)C(=O)Nc1nc2ccc(Cl)cc2s1` (stereo unspecified), the inhibition was 1.74%.
Consider `COc1ccc(S(=O)(=O)Nc2c(C(=O)O)[nH]c3ccccc23)cc1`, for which the inhibition is 11.7%.
Consider `COc1ccc(N2C(=O)NC(=O)C2=O)cc1`, for which the inhibition is 1.84%.
In the case of `Nc1nc(Nc2ccccc2Cl)cc(=O)[nH]1`, the inhibition was 10.8%.
For `COCn1c(-c2ccc(OC)c(OC)c2)nc2ccccc21`, the inhibition was 3.62%.
For `O=C1CS/C(=N\N=C\c2ccco2)N1c1ccccc1`, the inhibition is 31.1%.
With `COc1ccc2cc(S(=O)(=O)n3cnc(C)c3)ccc2c1`, the inhibition was 3.48%.
Take `CCN(CC)c1ccc(/C=N/NC(=O)CN2CCCc3ccccc32)cc1`: the inhibition is 13.9%.
For `COc1ccc(N2CC(NC(=O)N3CCN(c4ccccc4)CC3)CC2=O)cc1` (stereo unspecified), the inhibition was 21.7%.
As for `CNC(=S)N1CCN(c2cccc(OC)c2)CC1`, the figure is -1.1%; as for `CCN1CCN(C(=O)NC2CC(=O)N(c3ccc(OC)cc3)C2)CC1` (stereo unspecified), 24.6%; as for `COc1ccc(N2CCN(C(=S)Nc3ccccc3)CC2)cc1`, 17.3%.
As for `CCC(Sc1nc(N)c(NC(=O)c2ccc(OC)cc2)c(=O)[nH]1)C(=O)O` (stereo unspecified), the figure is 7.11%; as for `Cc1cc(NC(=O)CSc2nc(N)c(NC(=O)c3ccc(F)c(F)c3)c(=O)[nH]2)no1`, 5.69%.
Regarding `N#CC(C#N)=C1c2cc(S(N)(=O)=O)ccc2-c2ccc(S(N)(=O)=O)cc21`, the inhibition was 3.73%.
As for `N=C1/C(=C\c2ccc(OCc3ccccc3)cc2)C(=O)N=C2SC(N3CCCC3)=NN12`, the figure is 10.7%.
Consider `O=c1[nH]c(CSc2nnc(-c3ccccc3)n2-c2ccccc2)nc2ccccc12`, for which the inhibition was 3.3%.
For `COc1cccc(C(=O)NCC(=O)N2CCC3(CC2)NCCc2[nH]cnc23)c1OC`, the inhibition was 28.6%.
As for `O=C(CSc1nc(-c2ccco2)cc(C(F)(F)F)n1)Nc1ccccc1C(F)(F)F`, the figure is 13.3%; as for `O=C(O)C1CC(=O)N(c2ccc(OCc3c(F)cccc3Cl)cc2)C1` (stereo unspecified), 1.79%; as for `COc1ccc(-c2oc3ncnc(N)c3c2-c2ccccc2)cc1`, 5.94%.
In the case of `Cc1ccc(-c2oc3ncnc(N)c3c2-c2ccc(C)cc2)cc1`, the inhibition is 5.86%.
As for `Cc1cc(NC(=O)CSc2nc3ccccc3n2CC(=O)N2CCC(C)CC2)no1`, the figure is -5.11%; as for `NC1=NC(=O)C2(COC(c3ccncc3)OC2)S1` (stereo unspecified), 3.62%; as for `CC(C)CSc1nc2ccccc2n1CC(=O)O`, 9.25%.
Regarding `CC(=O)N1C(=O)N(C(C)=O)C2C1N(C(C)=O)C(=O)N2C(C)=O` (stereo unspecified), the inhibition was 5.35%.
Turning to `O=C1CCCN=C(Nc2ccc(F)c(Cl)c2)S1`, the inhibition was 9.56%.
For the molecule `CN1CCN(/C=C2\SC(=S)NC2=O)CC1`, the inhibition is 5.4%.
Consider `CN1C(=O)/C(=C\C=C2/CCCN2C)N(C)C1=S`, for which the inhibition was 17.1%.
